± gives the standard deviation.

In this test the test system is THP-1 macrophages infected with Mycobacterium tuberculosis H37Rv. The test can be described thus: intracellular M.tb growth inhibition relative to DMSO (0) and 4 uM bedaquiline (100); higher = stronger inhibition of intracellular bacterial growth. Particulars: 10 µM; 4 days. On the procedure: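 OICR kinase inhibitor library screened in duplicate at 10 uM against THP-1 macrophages (PMA-differentiated) infected with M. tuberculosis H37Rv-pTEC27 (tdTomato RFP), 4 days at 37 C. Rows with complete host cell loss (placeholder inhibition 0, cell loss 100) were removed.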
`NS(=O)(=O)c1nn2cc(-c3ccccc3)nc2s1`: the “intracellular M.tb growth inhibition” value was found to be 42.3 ± 16%.

With `COc1cc2nccc(Oc3ccc(NC(=O)C4(C(=O)Nc5ccc(F)cc5)CC4)cc3)c2cc1OC`, the “intracellular M.tb growth inhibition” value is 94.8 ± 23%.

For the compound `Cn1cc(-c2cnc3ccc4ccc(CS(=O)(=O)NCc5ccccn5)cc4c(=O)c3c2)cn1`, the “intracellular M.tb growth inhibition” value is -162 ± 230%.

Turning to `Cc1ccc(S(=O)(=O)Nc2nc3ccccc3nc2Nc2ccc3nsnc3c2)cc1`, the “intracellular M.tb growth inhibition” value was -56.4 ± 99%. As to `O=C1NCCCc2c1oc1ccc(O)cc21`, the “intracellular M.tb growth inhibition” value is 11 ± 28%. The result for `CCN(CC)CCNC(=O)c1c(C)[nH]c(/C=C2\C(=O)Nc3ccc(F)cc32)c1C` [Sunitinib Malate] reads -45.8 ± 29%; that for `c1ccc(-c2n[nH]c3c2oc2ccccc23)cc1`, 7.69 ± 11%.

Turning to `OCCn1cc(-c2ccc3c(c2)CC/C3=N\O)c(-c2ccncc2)n1`, the “intracellular M.tb growth inhibition” value was -91.1 ± 160%. On to `Cc1nc(N)sc1-c1ccnc(Nc2ccc(N3CCOCC3)cc2)n1`, for which the “intracellular M.tb growth inhibition” value came out at 13.1 ± 18%. The result for `CC(C)n1nc(-c2cc3cc(O)ccc3[nH]2)c2c(N)ncnc21` reads 14.1 ± 20%.

The values are drawn from the supplement of paper PMC7530171.
